Laboratory results as given in PubChem BioAssay AID504332 (National Center for Advancing Translational Sciences (NCATS), 2011).
In all, about 350,000 compounds went through this assay and about 31,000 (8.9%) were called active. About 15% were inconclusive and are not listed. The full list was thinned out, with actives kept by preference. Values without a mark were called inactive. Calls come from the whole dose curve; as a rule, active = well fitted inhibition curve with a large enough effect; inconclusive = small, poorly fitted or top-dose-only effect; inactive = no such curve, though single readings can be large or run the other way.

target: Histone-lysine N-methyltransferase EHMT2 (Homo sapiens) (UniProt Q96KQ7); assay: qHTS Assay for Inhibitors of Histone Lysine Methyltransferase G9a; conditions: G9a H3K9 monomethylation, AlphaScreen, 2 h; series mostly up to 59 µM; activity, negative = inhibition: at the top concentration; note: nearly all actives have a fitted effect of over 75% in size
Excerpt: Methylated lysines, on the N-terminal tails of histone proteins serve as epigenetic markers to recruit factors that can then modify local chromatin structure to lead to functional consequences. G9a and other members of the SUV39 family of the SET domain-containing superfamily of histone lysine methyltransferases (HMT) have been identified to specifically methylate Lys9 of histone H3 (H3K9). G9a catalyzes the mono- and di-methylation of H3K9 in mammalian euchromatic regions, where the resulting H3K9me2 is indicative of transcriptional repression. […] The inhibition of G9a will result in transcriptional activation and work synergistically with DNA methyltransferase and histone deacetylase inhibitors, to kill cancer cells. This qHTS assay for identification of G9a inhibitors is a chemiluminescence based AlphaScreen (PerkinElmer). Methylation of biotinylated-histone peptide is measured through specific antibody-based detection, in conjunction with streptavidin-coated donor and anti-IgG antibody-coated acceptor beads. The method is particularly well suited for detection of inhibitors acting by the desired histone peptide competitive mechanism and is applicable to testing other HMTs. Although AlphaScreen has significant advantages with its utility in a variety of epigenetic target assays, the primary screening data provided in this deposition should be used with caution due to the prevalence of screening artifacts. An AlphaScreen counterscreen is highly recommended to be run against any putative actives to eliminate non specific artifacts. Alternatively, one can use other AlphaScreen assays in PubChem to filter out promiscuous hits. Quinn et al. A chemiluminescence-based method for identification of histone lysine methyltransferase inhibitors. Mol Biosyst 6(5): 782-8. 2010. PMID: 20567762 [2] Baell,Holloway. New substructure filters for removal of pan assay interference compounds (PAINS) from screening libraries and for their exclusion in bioassays. J Med Chem. 53(7):2719-40. 2010. PMID: 20131845 NIH Molecular Libraries Probe Production Network [MLPCN] NIH Chemical Genomics Center [NCGC] Structural Genomics Consortium (SGC) NIH Grant: 5U54 MH084681-02
To each well of a 1,536w plate, 2ul of HMT enzyme (final 20nM) were added, using a nanoliter dispenser. The G9a- and GLP-inhibitor BIX-01294 (CID: 25150857) are used as an intraplate control, with a 16-point titration in duplicate. A Kalypsys pin-tool transferred 23nl of library compound solution in DMSO to each well. Following a 15 min incubation of enzyme with compounds at room temperature, 1ul mixture of b-H3K9 peptide substrate (final 500nM) and SAM cofactor (final 20uM) were added. Reactions were allowed to proceed at room temperature for 2 hours. Methylated b-H3K9 peptide product was detected with 0.5 ug/mL rabbit polyclonal anti-monomethyl histone H3K9 antibody (Abcam Inc., Cambridge, MA) and 20 ug/mL each streptavidin-coated donor and anti-rabbit IgG acceptor AlphaScreen beads. Antibody and beads were added in a 1ul dispense, for a final volume of 4ul, and plates were incubated, protected from the light, for 10 min at room temperature. Microplates were then read on an EnVision multilabel plate reader using the 1,536 plate HTS AlphaScreen aperture (excitation time 80 ms, measurement time 240 ms).
% is set by controls: 0 for no effect and ±100 for the full control effect; potency is the fitted concentration of half-maximal effect.

Histone-lysine N-methyltransferase EHMT2 (Homo sapiens), sequence (Q96KQ7 913-1193 limits assumed): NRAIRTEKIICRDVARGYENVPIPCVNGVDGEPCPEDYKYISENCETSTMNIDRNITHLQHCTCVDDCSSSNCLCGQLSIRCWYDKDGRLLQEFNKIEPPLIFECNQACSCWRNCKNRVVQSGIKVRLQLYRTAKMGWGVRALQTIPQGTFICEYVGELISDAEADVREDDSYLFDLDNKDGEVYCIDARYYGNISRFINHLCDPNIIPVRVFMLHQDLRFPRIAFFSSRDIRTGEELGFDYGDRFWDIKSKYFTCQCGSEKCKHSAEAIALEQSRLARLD

With COc1ccc(Nc2nc(-c3cccnc3)nc3ccccc23)cn1 the Potency was 35.5 µM (active).
With Oc1ccc(N=Cc2c(O)ccc3ccccc23)cc1 the Potency was 1 µM (active).
For Oc1ccc(N=Cc2sc3ccccc3c2Cl)cc1, the Potency was 10 µM (active).
Oc1ccc2ccccc2c1C=Nc1ccccc1 was tested, and the Potency was 2.51 µM (active).
With COC(=O)COc1ccc2c(c1C)O/C(=C\c1ccco1)C2=O the Potency was 8.91 µM (active).
For CCOc1ccc(NC(=O)CN2CCN(CC(=O)Nc3ccc(OC)cc3)CC2)cc1, the Potency was “inactive”.
In the case of CCN(CC)c1ccc(NC(=O)c2ccc(Cl)nc2)cc1, the Potency is reported as 10 µM (active).
In the case of CCN(CC)c1ccc(NC(=O)CN2CCN(c3ccccn3)CC2)cc1, the Potency is reported as 44.7 µM (active).
In the case of CCN(CC)c1ccc(NC(=O)CN2CCN(CC(=O)Nc3ccc(Cl)cc3)CC2)cc1, the Potency is reported as 7.08 µM (active).
For CCN(CC)c1ccc([N+](=O)[O-])cc1C(=O)O, the Potency was 50.1 µM (active).

In order of falling “activity, negative = inhibition” value:
1. CCc1nc2onc(C)c2c(=O)n1CC(=O)O  17.4%
2. Cc1cc(C)c(OCC(=O)N/N=C/c2ccco2)c(C)c1  16.5%
3. O=S(=O)(Nc1ccc(-n2cnnn2)cc1)c1ccc(Cl)cc1  13.8%
4. O=C(N/N=C/c1c(Cl)[nH]c2ccccc12)c1sc2ccccc2c1Cl  11.9%
5. CCOC(=O)c1cccc(NS(=O)(=O)c2cn(C)c(C)n2)c1  8.15%
6. O=C(CN1CCN(c2ccccn2)CC1)NC1CCCCC1  8.12%
7. COc1ccc(N2CCN(C(=O)CSCc3nc(-c4ccccc4Cl)oc3C)CC2)cc1  1.56%
8. COc1ccc(NC(=O)C2CCCN(S(=O)(=O)c3cccc4nonc34)C2)cc1Cl (stereo not drawn)  -1.34%
9. COc1cc(Nc2nc(-c3ccc(OC)c(OC)c3)nc3ccccc23)cc(OC)c1  -2.06%
10. CCOC(=O)c1c(S(=O)(=O)N2CCCC(C(=O)NCc3ccc(F)cc3)C2)c(C)n(CC)c1C (stereo not drawn)  -3.56%
11. O=S(=O)(NCCc1nnc2ccc(SCc3ccc(Cl)cc3Cl)nn12)c1ccccc1  -4.22%
12. CCOc1ccccc1C(=O)Nc1ccc2c(c1)N(C)C(=O)c1ccccc1S2  -5.64%
13. CCOc1ccc(N(CC)C(=O)C2CCN(S(=O)(=O)c3cccc4nonc34)CC2)cc1  -6.23%
14. Cc1ccc(CN2CCCn3nc(C(=O)NCc4ccccc4Cl)cc3C2=O)cc1  -28.4%
15. Cc1cccc(N2CCN(C(=O)CCn3c(=O)c4cccn4c4cccnc43)CC2C)c1 (stereo not drawn)  -36%

In order of rising “activity, negative = inhibition” value:
1. CCOc1[nH]n(-c2ccc(Cl)cc2)c(=O)c1C=Nc1ccc(O)cc1  -47.3% [at 102 µM]
2. NS(=O)(=O)c1ccc(NC(=O)COC(=O)c2ccc(Cl)nc2)cc1  -28.6% [at 102 µM]
3. Cc1ccc(CN2CC(C(=O)N3CCN(S(=O)(=O)c4ccccc4)CC3)CC2=O)cc1 (stereo not drawn)  -21.6% [at 102 µM]
4. COC(=O)c1ccc2c(C(C)(C)O)c(C(C)(C)O)[nH]c2c1  -11.7% [at 102 µM]
5. CNc1ccc([N+](=O)[O-])cc1C(=O)O  -8.97% [at 102 µM]
6. COc1ccc(N=C(C)c2sc3ccccc3c2O)cc1  -6.22% [at 102 µM]
7. O=C(O)C#Cc1cccc2ccccc12  -4.59% [at 102 µM]
8. CCOC(=O)N1CCN(CC(=O)Nc2ccc(F)cc2)CC1  -2.68% [at 102 µM]
9. CCN(CC)C(=O)CN(c1cccc([N+](=O)[O-])c1)S(=O)(=O)c1ccccc1  -1.93% [at 102 µM]
10. CCOc1ccc(N=Cc2c(O)n(-c3cccc(C)n3)c(=O)c3ccccc23)cc1  5.98% [at 102 µM]
11. COc1ccccc1Oc1nc(-c2cccnc2)nc2ccccc12  7.82% [at 102 µM]
12. O=C(CN1CCN(c2ccccn2)CC1)Nc1ccc(Br)cc1  9.66% [at 102 µM]
13. Cc1cnc(NC(=O)c2ccc(Cl)nc2)s1  26.6% [at 102 µM]

In order of rising activity, negative = inhibition:
1. COc1cccc(C(=O)OCC(=O)c2[nH]c(C)c(C(C)=O)c2C)c1  -42.2% [at 12.7 µM]
2. CCC(=O)c1cc(F)ccc1OCC(=O)Nc1ccc2c(c1)OCCO2  -5.64% [at 12.7 µM]
3. COc1ccccc1OCC(=O)OCc1cc(-c2ccco2)on1  3.66% [at 12.7 µM]
4. COc1ccc(N(CCC(=O)NCCc2ccccc2)S(=O)(=O)c2ccc(C)cc2C)cc1  12.2% [at 12.7 µM]
5. CSCCC(NC(=O)c1ccco1)C(=O)NCCc1ccc(F)cc1 (stereo not drawn)  40.1% [at 12.7 µM]

In order of falling activity, negative = inhibition:
1. Cc1ccccc1N1CCN(S(=O)(=O)c2ccc3ccccc3c2)CC1  14.6% [at 0.501 µM]
2. CC(CN1CCOCC1)OC(=O)c1ccc(C(C)(C)C)cc1 (stereo not drawn)  6.26% [at 0.501 µM]
3. COc1ccc(S(=O)(=O)N2CCOCC2)cc1NC(=O)CSc1cc(C)ccc1C  3.19% [at 0.501 µM]
4. N#Cc1ccc(C2=CC(=O)C[C@H](c3ccc(Cl)cc3)C2)cc1  -28.8% [at 0.501 µM]

In the case of Cc1ccc(OCCNC(=O)CNC(=O)c2ccc(C)c(C)c2)cc1, the activity, negative = inhibition is reported as 24.7% [at 2.33 µM].
